The record followed here is PubChem BioAssay AID720549 (National Center for Advancing Translational Sciences (NCATS), 2013).

Values joined by “and” are separate entries in the source; they are usually repeats but may differ in a detail not shown here. Identical values can stand only once. Results filed as inconclusive are left out. Active and inactive are the calls of the source. Calls follow the shape of the dose curve; as a rule, active = well fitted inhibition curve with a large enough effect; inconclusive = small, poorly fitted or top-dose-only effect; inactive = flat fitted curve, though single readings scatter.

Sequence of RecQ-like DNA helicase BLM (Homo sapiens) (P54132 whole entry, looked up): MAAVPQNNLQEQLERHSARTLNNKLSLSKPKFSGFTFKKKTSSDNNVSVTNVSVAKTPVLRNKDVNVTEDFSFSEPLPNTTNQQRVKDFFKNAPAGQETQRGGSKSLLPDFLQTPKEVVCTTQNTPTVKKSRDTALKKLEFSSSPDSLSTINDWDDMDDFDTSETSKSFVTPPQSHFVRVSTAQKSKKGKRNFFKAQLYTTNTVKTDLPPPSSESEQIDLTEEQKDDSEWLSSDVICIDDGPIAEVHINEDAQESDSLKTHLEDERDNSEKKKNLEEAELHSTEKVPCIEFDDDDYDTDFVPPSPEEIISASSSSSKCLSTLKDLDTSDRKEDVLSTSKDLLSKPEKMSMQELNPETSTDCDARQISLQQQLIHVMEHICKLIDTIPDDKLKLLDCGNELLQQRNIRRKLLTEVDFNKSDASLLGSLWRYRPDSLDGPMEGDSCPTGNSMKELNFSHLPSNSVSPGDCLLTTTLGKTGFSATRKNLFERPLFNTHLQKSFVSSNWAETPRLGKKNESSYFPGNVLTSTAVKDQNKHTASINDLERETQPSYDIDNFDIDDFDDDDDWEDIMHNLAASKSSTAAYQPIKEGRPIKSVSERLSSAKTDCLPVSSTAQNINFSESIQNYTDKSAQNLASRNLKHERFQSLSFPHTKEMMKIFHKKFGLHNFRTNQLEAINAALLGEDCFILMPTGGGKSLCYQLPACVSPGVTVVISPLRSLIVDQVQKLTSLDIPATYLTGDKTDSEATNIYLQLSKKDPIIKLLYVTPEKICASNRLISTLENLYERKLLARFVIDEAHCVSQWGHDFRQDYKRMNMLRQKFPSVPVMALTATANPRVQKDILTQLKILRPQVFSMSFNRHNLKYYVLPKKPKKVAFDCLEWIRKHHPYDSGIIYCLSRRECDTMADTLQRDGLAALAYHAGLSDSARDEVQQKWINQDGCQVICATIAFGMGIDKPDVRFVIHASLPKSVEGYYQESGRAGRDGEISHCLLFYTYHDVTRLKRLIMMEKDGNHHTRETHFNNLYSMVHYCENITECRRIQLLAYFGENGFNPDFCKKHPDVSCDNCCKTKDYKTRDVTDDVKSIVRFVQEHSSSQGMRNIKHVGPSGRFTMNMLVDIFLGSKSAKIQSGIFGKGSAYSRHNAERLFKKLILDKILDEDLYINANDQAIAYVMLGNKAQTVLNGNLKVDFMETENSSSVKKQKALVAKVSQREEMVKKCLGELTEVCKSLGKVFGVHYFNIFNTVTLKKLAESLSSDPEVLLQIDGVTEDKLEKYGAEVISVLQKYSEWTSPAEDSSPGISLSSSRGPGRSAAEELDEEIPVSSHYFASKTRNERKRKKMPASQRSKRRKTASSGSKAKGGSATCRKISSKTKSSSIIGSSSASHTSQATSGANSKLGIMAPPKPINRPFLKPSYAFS

In this experiment the target is RecQ-like DNA helicase BLM (Homo sapiens) (UniProt P54132). The experiment is described as follows: qHTS for Inhibitors of Bloom's syndrome helicase (BLM): Helicase ATPase Orthogonal Confirmatory Assay for SAR. The conditions noted are these: purified BLM helicase ATPase activity assay; series mostly up to 57.1 µM; activity change, negative = inhibition: at the top concentration. An outline of the steps:
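Purified BLM (2 nM) in Tris-HCl pH 8.0 with MgCl2, DTT, Tween-20, preincubated 15 min with compound. Reaction with 200 nM ssDNA and 100 uM ATP ran 15 min; ADP-Glo luminescence, four-parameter Hill fit.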
For orientation: In qHTS, concentration-response curves come from the screen itself.
In the case of `O=C(Nc1ccc(Cl)c(Cl)c1)Nc1cccc(-c2ccncc2)n1`, the “activity change, negative = inhibition” value is -17.9% (inactive). With `N#Cc1cccc(NC(=O)Nc2nnc(-c3ccncc3)s2)c1`, the Potency is 2.29 µM (active).

With `O=C(Nc1ccc(F)c(C(F)(F)F)c1)Nc1nnc(C2CCCCC2)s1`, the “activity change, negative = inhibition” value was -2.56% (inactive). `O=C(Nc1ccc2ccccc2c1)Nc1nnc(-c2ccccn2)s1`: the “activity change, negative = inhibition” value was -10.8% (inactive).

`CCOC(=O)c1cccc(NC(=O)Nc2nnc(-c3ccncc3)s2)c1`: the “activity change, negative = inhibition” value is 2.71% (inactive).

Consider `CC(=O)c1cccc(NC(=O)Nc2nnc(-c3ccncc3)s2)c1`, for which the “activity change, negative = inhibition” value was -4.72% (inactive).

On to `N#Cc1cc(NC(=O)Nc2nnc(-c3ccncc3)s2)ccc1-c1cn[nH]c1`, for which the Potency is 1.02 µM (active) and 5.13 µM (active). On to `CC(C)(C)NC(=O)Nc1nnc(-c2ccncc2)s1`, for which the “activity change, negative = inhibition” value is 23.3% (inactive). Take `Cc1cc(NC(=O)Nc2nnc(C3CCCCC3)s2)ccc1F`: the “activity change, negative = inhibition” value is -1.09% (inactive). Regarding `O=S(=O)(Cc1ccc(Cl)c(Cl)c1)Nc1nnc(-c2ccncc2)s1`, the “activity change, negative = inhibition” value was -1.45% (inactive). The same measure, in the same setting: the figure for `O=C(Nc1ccc2ccccc2c1)Nc1nnc(-c2ccccc2Cl)s1` is -0.762% (inactive); for `O=C(Nc1ccc(F)c(C(F)(F)F)c1)Nc1cccc(-c2ccncc2)n1` it is -25.8% (inactive); for `O=C(Nc1ccc(Cl)c([N+](=O)[O-])c1)Nc1nnc(C2CCCCC2)s1` it is -4.88% (inactive). Still for that read-out and setting: the figure for `O=C(Nc1ccc(Cl)c(Cl)c1)Nc1nnc(N2CCNCC2)s1` is -19.8% (inactive). Take `Cc1ccc(-c2nnc(NC(=O)Nc3ccc4ccccc4c3)s2)cc1`: the “activity change, negative = inhibition” value was -2.31% (inactive).

With `O=C(Nc1ccc(Cl)c(Cl)c1)N1CCN(c2ccncc2)CC1`, the “activity change, negative = inhibition” value is 5.13% (inactive). Same read-out and setting: then `O=C(Nc1ccc(Cl)c(Cl)c1)Nc1nnc(NC2CCNCC2)s1`, with 27.6% (inactive); and `O=C(Nc1ccc(Cl)c(Cl)c1)Nc1ncc(-c2ccncc2)s1`, with -7.96% (inactive). Turning to `Nc1cc(NC(=O)Nc2nnc(-c3ccncc3)s2)ccc1Cl`, the Potency was 20.4 µM (active).

As for `CCCCCCNC(=O)Nc1nnc(-c2ccncc2)s1`, the “activity change, negative = inhibition” value is 11.1% (inactive). The same measure, in the same setting: the figure for `COc1ccc(-c2nnc(NC(=O)Nc3ccc4ccccc4c3)s2)cc1OC` is -6.95% (inactive). Take `O=C(Nc1ccc(Cl)c([N+](=O)[O-])c1)Nc1nnc(-c2ccncc2)s1`: the Potency was 1.82 µM (active).

For the compound `O=C(Nc1ccc(N2CCOCC2)c(C(F)(F)F)c1)Nc1nnc(-c2ccncc2)s1`, the “activity change, negative = inhibition” value was -8.29% (inactive). Regarding `CN(C(=O)Nc1ccc2ccccc2c1)c1nnc(-c2ccncc2)s1`, the “activity change, negative = inhibition” value is -14.4% (inactive). The same measure, in the same setting: the figure for `O=C(Nc1nnc(-c2ccncc2)s1)Nc1cc(C(F)(F)F)ccc1F` is 8.53% (inactive); for `O=C(Nc1ccc2ccccc2c1)Nc1nnc(-c2ccc(O)cc2)s1` it is -2.32% (inactive); for `COc1ccccc1CNC(=O)Nc1nnc(-c2ccncc2)s1` it is 18% (inactive). Still for that read-out and setting: the figure for `O=C(Nc1ccc(F)c(C(F)(F)F)c1)Nc1ccc(-c2ccncc2)s1` is -4.77% (inactive); for `O=C(Nc1ccc(Cl)c(Cl)c1)Nc1nnc(Br)s1` it is -6.98% (inactive).

Consider `O=C(Nc1nnc(-c2ccncc2)s1)Oc1ccc2ccccc2c1`, for which the Potency is 32.4 µM (active). As for `Cc1cc(NC(=O)Nc2cccc(-c3ccncc3)n2)ccc1F`, the “activity change, negative = inhibition” value is -5.53% (inactive). Still for that read-out and setting: then `O=C(Nc1ccc(Cl)c(Cl)c1)Nc1nnc(-c2ccc(F)cc2)s1`, with -2.99% (inactive).
